According to the supplement of paper PMC10981050:
Several values for one entry are separate records, joined by “and”; a condition that tells them apart may be missing. Identical values can stand only once. Counter-ions that a name gives are not always drawn.

Assays:
Assay in all cases: cell viability relative to vehicle control; higher = less cytotoxic
Conditions in all cases: 10 µM
K562 = test system: K562
Outline: (§1)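 CRISPR-edited SRSF2 P95 mutant and isogenic wild-type clones of four leukaemia lines were screened against Selleck bioactive, kinase and epigenetic probe libraries, with identity-inconsistent compounds removed. Compounds were acoustically dispensed into 384-well plates at a single 10 µM dose, with 2000 cells in 50 µL medium per well. After 48 h, supernatant was removed and CellTiter-Glo luminescence was read. Viability was expressed as percent of the on-plate DMSO vehicle control, analysed in Genedata Screener.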

MARIMO = test system: MARIMO
Outline: as §1

MOLM14 = test system: MOLM14
Outline: as §1

OCI-AML2 = test system: OCI-AML2
Outline: as §1

Compound | cell viability (K562; SRSF2 genotype: SRSF2 P95H/wt) | cell viability (K562; SRSF2 genotype: SRSF2 wt/wt) [%] | cell viability (MARIMO; SRSF2 genotype: SRSF2 P95H/wt) [%] | cell viability (MARIMO; SRSF2 genotype: SRSF2 wt/wt) [%] | cell viability (MOLM14; SRSF2 genotype: SRSF2 P95H/wt) [%] | cell viability (MOLM14; SRSF2 genotype: SRSF2 wt/wt) [%] | cell viability (OCI-AML2; SRSF2 genotype: P95H/wt) [%] | cell viability (OCI-AML2; SRSF2 genotype: wt/wt) [%]
CC(C)(O)CC[C@@H](O)[C@](C)(O)[C@H]1CC[C@@]2(O)C3=CC(=O)[C@@H]4C[C@@H](O)[C@@H](O)C[C@]4(C)[C@H]3CC[C@]12C [20-Hydroxyecdysone] | 104% and 98.5% | 102 | 109 | 107 | 106 | 106 | 101 | 111
FC(F)c1nc2ccccc2n1-c1nc(N2CCOCC2)nc(N2CCOCC2)n1 | 71.3% and 77.2% | 70 | 49.4 | 43.4 | 32 | 32.9 | 13.8 | 27.2
O=C(O)CCCC[C@@H]1SC[C@@H]2NC(=O)N[C@@H]21 [Biotin (Vitamin B7)] | 101% and 100% | 96.3 | 104 | 103 | 102 | 108 | 102 | 99.2
COc1ccc(-c2cc(=O)c3c(O)c(OC)c(O)c(OC)c3o2)cc1 [Lysionotin] | 104% and 98% | 98.9 | 97.9 | 114 | 64 | 76.8 | 74.8 | 83
COC(=O)C1=C(C)NC(C)=C(C(=O)OC)C1c1ccccc1[N+](=O)[O-] [Nifedipine (Adalat)] | 76.5% and 90.2% | 80.8 | 57.5 | 51.7 | 49.3 | 49.5 | 29.4 | 48.4
CCC/N=C1\S/C(=C\c2ccc(OC[C@H](O)CO)c(Cl)c2)C(=O)N1c1ccccc1C | 89.5% and 93.7% | 89.6 | 105 | 98.3 | 94.5 | 93.5 | 108 | 95.2
COc1cc2c(cc1OC)-c1c(C)c3ccc(OC)c(OC)c3c[n+]1CC2 [Dehydrocorydalin] | 88.3% and 96% | 90.6 | 94 | 96 | 94.8 | 95.6 | 79.8 | 84.1
COC(=O)N[C@H](C(=O)N1CCC[C@H]1c1nc(-c2ccc3c(c2)O[C@@H](c2ccccc2)n2c-3cc3cc(-c4c[nH]c([C@@H]5CCCN5C(=O)[C@@H](NC(=O)OC)C(C)C)n4)ccc32)c[nH]1)C(C)C [Elbasvir] | 87.7% and 92% | 86.9 | 68.6 | 77.3 | 81.9 | 87.8 | 91 | 88
C[C@@H]1CC[C@@]2(OC1)O[C@H]1C[C@H]3[C@@H]4CC=C5C[C@@H](O[C@@H]6O[C@H](CO)[C@@H](O[C@@H]7O[C@@H](C)[C@H](O[C@@H]8O[C@@H](C)[C@H](O)[C@@H](O)[C@H]8O)[C@@H](O)[C@H]7O)[C@H](O)[C@H]6O[C@@H]6O[C@@H](C)[C@H](O)[C@@H](O)[C@H]6O)CC[C@]5(C)[C@H]4CC[C@]3(C)[C@@]1(O)[C@@H]2C [Chonglou Saponin VII] | 0.5% and 0.49% | 0.46 | 0.43 | 0.55 | 0.44 | 0.46 | 0.37 | 0.47
O=C1[C@H](CC[C@H](O)c2ccc(F)cc2)[C@@H](c2ccc(O)cc2)N1c1ccc(F)cc1 [Ezetimibe (Zetia)] | 86.1% and 94.8% | 102 | 80.6 | 91 | 82.7 | 90.1 | 80.8 | 88.2
Cc1cc(C)c(/C=C2\C(=O)Nc3ccccc32)[nH]1 [Semaxanib (SU5416)] | 102% and 103% | 105 | 88.3 | 97.4 | 20 | 19.8 | 28.1 | 39.9
NC1(Cc2ccc(Cl)cc2)CCN(c2ncnc3[nH]ccc23)CC1 | 55.4% and 60.1% | 50.8 | 36.5 | 35.1 | 17.7 | 17 | 35.3 | 30.9
CC#CCn1c(N2CCC[C@@H](N)C2)nc2c1c(=O)n(Cc1nc(C)c3ccccc3n1)c(=O)n2C [Linagliptin (BI-1356)] | 99% and 103% | 103 | 98 | 97 | 101 | 106 | 110 | 93.6
Cc1cc(C(=O)NOCCO)c(Nc2ccc(I)cc2F)n(C)c1=O | 79.1% and 88% | 84.6 | 43.3 | 36.3 | 43.5 | 28.7 | 39.4 | 42.9
COc1c(C)c2c(c(O)c1C/C=C(\C)CCC(=O)OCCN1CCOCC1)C(=O)OC2 [Mycophenolate mofetil (CellCept)] | 50.6% and 48.7% | 45.1 | 45.4 | 43.6 | 9.99 | 2.92 | 13.5 | 12.2
CC(=O)Oc1cc2c(s1)CCN(C(C(=O)C1CC1)c1ccccc1F)C2 (stereo not given) [Prasugrel (Effient)] | 26.1% and 36.8% | 32.7 | 9.74 | 14.8 | 23.1 | 6.67 | 20.9 | 23.1
O=C1CCC[C@@H]2[C@H]3CCC[N+]4([O-])CCC[C@@H](CN12)[C@@H]34 (stereo not given in full) [Oxymatrine (Matrine N-oxide)] | 105% and 96.8% | 99 | 101 | 98.9 | 100 | 98.2 | 97.7 | 96.5
CC(C)(Oc1ccc(C2CC2(Cl)Cl)cc1)C(=O)O (stereo not given) [Ciprofibrate] | 101% and 96.8% | 97.7 | 89.6 | 106 | 98 | 99.4 | 94.3 | 110
CO[C@H]1C[C@@H]2CC[C@@H](C)[C@@](O)(O2)C(=O)C(=O)N2CCCC[C@H]2C(=O)O[C@H]([C@H](C)C[C@@H]2CC[C@H](n3cnnn3)[C@H](OC)C2)CC(=O)[C@H](C)/C=C(\C)[C@@H](O)[C@@H](OC)C(=O)[C@H](C)C[C@H](C)/C=C/C=C/C=C/1C [Zotarolimus (ABT-578)] | 67.9% and 74.2% | 66.1 | 77 | 76.9 | 60.8 | 56.5 | 64.2 | 61.1
Nc1nc(=O)[nH]c2c1ncn2[C@@H]1O[C@H](CO)[C@@H](O)[C@H]1O [Isoguanosine] | 101% and 98.5% | 98.7 | 94.7 | 97.7 | 93.3 | 96.8 | 106 | 91.8

Compound | cell viability (K562; SRSF2 genotype: SRSF2 P95H/wt) | cell viability (K562; SRSF2 genotype: SRSF2 wt/wt) [%] | cell viability (MARIMO; SRSF2 genotype: SRSF2 P95H/wt) [%] | cell viability (MARIMO; SRSF2 genotype: SRSF2 wt/wt) [%] | cell viability (MOLM14; SRSF2 genotype: SRSF2 P95H/wt) [%] | cell viability (MOLM14; SRSF2 genotype: SRSF2 wt/wt) [%] | cell viability (OCI-AML2; SRSF2 genotype: P95H/wt) [%] | cell viability (OCI-AML2; SRSF2 genotype: wt/wt) [%]
COc1ccc2cc1Oc1ccc(cc1)C[C@H]1c3c(cc4c(c3Oc3cc5c(cc3OC)CCN(C)[C@@H]5C2)OCO4)CCN1C [Cepharanthine] | 5.44% and 5.78% | 3.74 | 57.9 | 50.3 | 25.4 | 26.7 | 0.56 | 8.53
CC(NCCc1ccc(O)cc1)C(O)c1ccc(O)cc1 (stereo not given) [Ritodrine hydrochloride (Yutopar)] | 106% and 102% | 96.3 | 100 | 106 | 98.6 | 99.8 | 104 | 107
CCCCCCCCN=c1ccn(CCCCCCCCCCn2ccc(=NCCCCCCCC)cc2)cc1 [Octenidine Dihydrochloride] | 0.46% and 0.39% | 0.55 | 0.32 | 0.34 | 0.3 | 0.33 | 0.29 | 0.41
COc1c2occc2cc2ccc(=O)oc12 [Methoxsalen (Oxsoralen)] | 108% and 106% | 107 | 106 | 106 | 105 | 111 | 98.1 | 107
Cc1cccc(N(C)C(=S)Oc2ccc3ccccc3c2)c1 [Tolnaftate] | 99.7% and 106% | 91.9 | 89.3 | 109 | 96.9 | 101 | 106 | 109
CN(C)C1CCN(C(=O)c2ccc(NC(=O)Nc3ccc(-c4nc(N5CCOCC5)nc(N5CCOCC5)n4)cc3)cc2)CC1 | 34.1% and 32.1% | 26.6 | 43.2 | 34.9 | 22.1 | 21.3 | 10.5 | 16.2
COc1nc(N)nc2c1ncn2[C@@H]1O[C@H](CO)[C@@H](O)[C@@H]1O [Nelarabine (Arranon)] | 98.2% and 96.9% | 99.6 | 95.5 | 91.2 | 90.7 | 93.5 | 94.7 | 94.5
COCC1=C(C(=O)OC(C)OC(=O)OC(C)C)N2C(=O)[C@@H](NC(=O)/C(=N\OC)c3csc(N)n3)[C@H]2SC1 (stereo not given in full) [Cefpodoxime proxetil] | 103% and 105% | 92.6 | 91.9 | 100 | 90.4 | 95.7 | 90.3 | 94.9
O=C(N[C@@H](c1ccccc1)[C@@H](O)C(=O)O)c1ccccc1 [N-Benzoyl-(2R,3S)-3-phenylisoserine] | 108% and 99.9% | 103 | 100 | 98.4 | 103 | 102 | 101 | 104
COc1cc(O)c2c(c1)oc(=O)c1c3cc(O)c(O)cc3oc21 [Wedelolactone] | 84.6% and 90.9% | 76.1 | 87.2 | 102 | 61.3 | 67.2 | 68.3 | 82.1
CN1CCN(c2ccc3nc(-c4c(N)c5c(F)cccc5[nH]c4=O)[nH]c3c2)CC1 [Dovitinib Dilactic acid (TKI258 Dilactic aci] | 6.48% and 13.2% | 8.9 | 10.8 | 12.8 | 0.16 | 0.07 | 0.15 | 0.51
C=C1[C@@H]2CC[C@@H](C2)C1(C)C [Camphene] | 105% and 102% | 106 | 102 | 111 | 95 | 108 | 98.5 | 97.1
Brc1ccc2[nH]ccc2c1 [5-Bromoindole] | 107% and 100% | 107 | 95.7 | 98 | 99.5 | 103 | 102 | 115
CS(=O)(=O)Nc1cc2occ(NC=O)c(=O)c2cc1Oc1ccccc1 [Iguratimod] | 107% and 95.3% | 110 | 107 | 107 | 99.1 | 108 | 117 | 123
COc1c(O[C@@H]2O[C@H](CO)[C@@H](O)[C@H](O)[C@H]2O)cc2occ(-c3ccc(O)cc3)c(=O)c2c1O [Tectoridin] | 93% and 87.4% | 84.8 | 94.4 | 95.3 | 91.8 | 96.1 | 91 | 97.8
Nc1nc(Nc2ccc(S(N)(=O)=O)cc2)nn1C(=O)c1c(F)cccc1F | 41.2% and 43.9% | 31.2 | 10.8 | 7.19 | 3.09 | 0.41 | 2.63 | 12
CC(C)c1cnn2c(NCc3ccccc3-n3cccn3)nc(OC3CCCNC3)nc12 (stereo not given) | 5.8% and 12.8% | 9.75 | 0.54 | 0.75 | 0.56 | 0.56 | 0.46 | 1.89
C[C@H](CCC(=O)O)[C@H]1CC[C@H]2[C@@H]3CC[C@@H]4C[C@H](O)CC[C@]4(C)[C@H]3C[C@H](O)[C@]12C [Deoxycholic acid] | 94.9% and 86.4% | 87.3 | 93.7 | 103 | 94.7 | 95 | 94.5 | 93
CC(C)(C)C(=O)OCOP(=O)(COCCn1cnc2c(N)ncnc21)OCOC(=O)C(C)(C)C [Adefovir Dipivoxil (Preveon, Hepsera)] | 59.1% and 71.3% | 75.8 | 30.7 | 36.8 | 0.75 | 0.59 | 0.85 | 2.98
C=C1/C(=C\C=C2/CCC[C@]3(C)[C@@H]([C@H](C)/C=C/[C@H](C)C(C)C)CC[C@@H]23)C[C@@H](O)C[C@@H]1O [Doxercalciferol (Hectorol)] | 81.4% and 88.8% | 86.5 | 69.6 | 46.8 | 68.5 | 70.8 | 55.3 | 73
